# Measured values published in PMC5540273 (PLoS ONE, 2017).
# Tested on: CDC2L2
# Details: concentration: 1 μM, replicates: in singlicate; n = 1
# 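Further: KINOMEscan kinase panel screen.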
row,Compound,%Inh
1,Oc1ccc2ncnc(Nc3ccc(OCc4ccccc4)cc3)c2c1 [GI262866],0%
2,FC(F)(F)c1ccc(-c2cc(-c3c[nH]nc3-c3ccccn3)ccn2)cc1 [GW599550],26%
3,CCc1nc(-c2cccc(C)c2)c(-c2ccnc(NC(=O)c3ccccc3)c2)s1,2%
4,CN1c2ccc(-c3ccc(C(=O)NCCO)cc3)cc2-c2[nH]ncc2S1(=O)=O,0%
5,O=C(c1ccc(-c2cc(-c3c[nH]nc3-c3ccccn3)ccn2)cc1)N1CCCC1 [GW792479],7%
6,COc1ccc(-c2oc3ncnc(N)c3c2-c2ccc(OC)cc2)cc1 [SB-589132],0%
7,CCc1nc(-c2cccc(N(C)S(=O)(=O)c3ccccc3)c2)c(-c2ccnc(Nc3ccc(N4CCN(C(C)=O)CC4)nc3)n2)s1 [GSK1645895],16%
8,Fc1cccc(COc2ccc(Nc3ncnc4cc[nH]c34)cc2Cl)c1,11%
9,Cl.c1ccc(Cn2ncc3cc(Nc4ncnc5ccccc45)ccc32)cc1 [GW273749],19%
10,COC(=O)c1cccc(NC(=O)NCCNc2ccnc(Nc3ccc(F)cc3)n2)c1 [GSK1379883],20%
11,Cl.c1ccc(Cn2ccc3cc(Nc4ncnc5ccccc45)ccc32)cc1 [GW275568],28%
12,COc1ccc(Nc2nccc(N3CCC(NC(=O)c4cccc(NC(C)=O)c4)C3)n2)cc1 (stereo not shown) [GSK1379732],11%
13,Nc1nccc2scc(-c3ccc4c(c3)CCN4C(=O)Cc3cc(F)ccc3F)c12 [GSK2587663],6%
14,Fc1ccc(Nc2nccc(-c3c(-c4ccc(Cl)cc4)nn4ncccc34)n2)cc1F [GW829058],11%
15,CS(=O)(=O)CCNCc1ccc(-c2ccc3ncnc(Nc4ccc(OCc5ccccc5)c(Cl)c4)c3c2)o1.Cl [GW574783],0%
16,Cn1ccc2ncnc(Oc3ccc(NC(=O)Nc4cccnc4)c(Cl)c3)c21,0%
17,COc1ccc(NC(=O)c2ccc(-c3cc(-c4nnc(C)o4)ccc3C)cc2)cc1 [GW595885],0%
18,NC(=O)c1sc(-n2cnc3ccccc32)cc1OCc1ccccc1F [GSK1024306],0%

row,Compound,%Inh
1,Fc1ccc(-c2ncn(CCCNCc3ccccc3)c2-c2ccncc2)cc1,0%
2,CCC(CC)(CC)n1cnc2c(N)ncnc21 [SKF-97620],0%
3,N#Cc1ccc(Oc2ccc(Nc3ncnc4cc[nH]c34)cc2Cl)cc1,10%
4,O=C(Nc1n[nH]c2nc(-c3ccco3)c(Br)cc12)c1ccc(CN2CCCC2)cc1.O=C(O)[C@H](O)[C@@H](O)C(=O)O [SB-742352],0%
5,O=C(NCCCN1CCCC1=O)c1cnc(NCc2cc(Cl)ccc2Cl)nc1NC1CCNCC1,0%
6,O=C(Nc1ccccc1)Nc1ccc(Oc2ccc3nccn3n2)cc1,8%
7,CCCc1ccc(S(=O)(=O)NC2CCN(c3ccnc(Nc4ccc(OC)cc4)n3)C2)cc1 (stereo not shown) [GSK1379737],0%
8,COC(=O)c1c(-c2ccccc2)c2cc(Cl)ccc2c(=O)n1Cc1ccc(S(C)(=O)=O)cc1,10%
9,CC(C)N1CCC(n2cnc(-c3ccc(F)cc3)c2-c2ccnc(N)n2)CC1 [SB-223132],19%
10,Nc1n[nH]c2nnc(-c3ccccc3)cc12 [SB-517389],0%
11,C[C@H]1CC[C@@H](C(=O)Nc2ccccc2)CN1c1cc(-c2ccc3c(N)n[nH]c3c2)nc(N)n1 [GSK2283293],13%
12,CN1CCC(n2cnc(-c3ccc(F)cc3)c2-c2ccnc(NC3CCNCC3)n2)CC1 [SB-229482],8%
13,Fc1cccc(COc2ccc(Nc3ncnc4sc(-c5ccc[nH]5)cc34)cc2Cl)c1 [GW707818],15%
14,O=C(Nc1ccccc1F)NC1CCN(c2ccnc(Nc3ccc(F)cc3)n2)C1 (stereo not shown) [GSK1379722],0%
15,Clc1ccc(-c2cc(-c3c[nH]nc3-c3ccccn3)ccn2)cc1 [GW681251],0%
16,COc1cc2ncnc(Nc3ccc(OCc4ccccc4Br)c(Cl)c3)c2cc1OC.Cl [GI261590],18%
17,Cl.Cl.c1ccc(-c2cc3ccncc3cc2OC2CCNCC2)cc1 [GSK1122999],5%

# Tested on: T1, CDC2L5
# T1 construct: gene CDK13
# Details: concentration: 1 μM, replicates: in singlicate; n = 1
row,Compound,%Inh
1,Oc1ccc2ncnc(Nc3ccc(OCc4ccccc4)cc3)c2c1 [GI262866],0%
2,FC(F)(F)c1ccc(-c2cc(-c3c[nH]nc3-c3ccccn3)ccn2)cc1 [GW599550],0%
3,CCc1nc(-c2cccc(C)c2)c(-c2ccnc(NC(=O)c3ccccc3)c2)s1,12%
4,CN1c2ccc(-c3ccc(C(=O)NCCO)cc3)cc2-c2[nH]ncc2S1(=O)=O,2%
5,O=C(c1ccc(-c2cc(-c3c[nH]nc3-c3ccccn3)ccn2)cc1)N1CCCC1 [GW792479],15%
6,COc1ccc(-c2oc3ncnc(N)c3c2-c2ccc(OC)cc2)cc1 [SB-589132],0%
7,CCc1nc(-c2cccc(N(C)S(=O)(=O)c3ccccc3)c2)c(-c2ccnc(Nc3ccc(N4CCN(C(C)=O)CC4)nc3)n2)s1 [GSK1645895],0%
8,Fc1cccc(COc2ccc(Nc3ncnc4cc[nH]c34)cc2Cl)c1,0%
9,Cl.c1ccc(Cn2ncc3cc(Nc4ncnc5ccccc45)ccc32)cc1 [GW273749],0%
10,COC(=O)c1cccc(NC(=O)NCCNc2ccnc(Nc3ccc(F)cc3)n2)c1 [GSK1379883],0%
11,Cl.c1ccc(Cn2ccc3cc(Nc4ncnc5ccccc45)ccc32)cc1 [GW275568],0%
12,COc1ccc(Nc2nccc(N3CCC(NC(=O)c4cccc(NC(C)=O)c4)C3)n2)cc1 (stereo not shown) [GSK1379732],0%
13,Nc1nccc2scc(-c3ccc4c(c3)CCN4C(=O)Cc3cc(F)ccc3F)c12 [GSK2587663],0%
14,Fc1ccc(Nc2nccc(-c3c(-c4ccc(Cl)cc4)nn4ncccc34)n2)cc1F [GW829058],30%
15,CS(=O)(=O)CCNCc1ccc(-c2ccc3ncnc(Nc4ccc(OCc5ccccc5)c(Cl)c4)c3c2)o1.Cl [GW574783],0%
16,Cn1ccc2ncnc(Oc3ccc(NC(=O)Nc4cccnc4)c(Cl)c3)c21,10%
17,COc1ccc(NC(=O)c2ccc(-c3cc(-c4nnc(C)o4)ccc3C)cc2)cc1 [GW595885],0%
18,NC(=O)c1sc(-n2cnc3ccccc32)cc1OCc1ccccc1F [GSK1024306],0%

row,Compound,%Inh
1,Fc1ccc(-c2ncn(CCCNCc3ccccc3)c2-c2ccncc2)cc1,18%
2,CCC(CC)(CC)n1cnc2c(N)ncnc21 [SKF-97620],20%
3,N#Cc1ccc(Oc2ccc(Nc3ncnc4cc[nH]c34)cc2Cl)cc1,0%
4,O=C(Nc1n[nH]c2nc(-c3ccco3)c(Br)cc12)c1ccc(CN2CCCC2)cc1.O=C(O)[C@H](O)[C@@H](O)C(=O)O [SB-742352],0%
5,O=C(NCCCN1CCCC1=O)c1cnc(NCc2cc(Cl)ccc2Cl)nc1NC1CCNCC1,0%
6,O=C(Nc1ccccc1)Nc1ccc(Oc2ccc3nccn3n2)cc1,0%
7,CCCc1ccc(S(=O)(=O)NC2CCN(c3ccnc(Nc4ccc(OC)cc4)n3)C2)cc1 (stereo not shown) [GSK1379737],0%
8,COC(=O)c1c(-c2ccccc2)c2cc(Cl)ccc2c(=O)n1Cc1ccc(S(C)(=O)=O)cc1,29%
9,CC(C)N1CCC(n2cnc(-c3ccc(F)cc3)c2-c2ccnc(N)n2)CC1 [SB-223132],0%
10,Nc1n[nH]c2nnc(-c3ccccc3)cc12 [SB-517389],0%
11,C[C@H]1CC[C@@H](C(=O)Nc2ccccc2)CN1c1cc(-c2ccc3c(N)n[nH]c3c2)nc(N)n1 [GSK2283293],0%
12,CN1CCC(n2cnc(-c3ccc(F)cc3)c2-c2ccnc(NC3CCNCC3)n2)CC1 [SB-229482],31%
13,Fc1cccc(COc2ccc(Nc3ncnc4sc(-c5ccc[nH]5)cc34)cc2Cl)c1 [GW707818],0%
14,O=C(Nc1ccccc1F)NC1CCN(c2ccnc(Nc3ccc(F)cc3)n2)C1 (stereo not shown) [GSK1379722],0%
15,Clc1ccc(-c2cc(-c3c[nH]nc3-c3ccccn3)ccn2)cc1 [GW681251],0%
16,COc1cc2ncnc(Nc3ccc(OCc4ccccc4Br)c(Cl)c3)c2cc1OC.Cl [GI261590],0%
17,Cl.Cl.c1ccc(-c2cc3ccncc3cc2OC2CCNCC2)cc1 [GSK1122999],0%
